Screen size: about 340,000 compounds; about 1,000 (0.29%) were called active. Rule as the data show it: inconclusive = inhibition above about 27% without an active follow-up result; inactive = below that. A selection follows. Entries with a potency or affinity are not part of this list.
Assay: H1N1 influenza NS1A inhibitors, functional cell based assay (AID 504329)
Details: percent inhibition, at 12.5 µM, stronger effect = higher value

| SMILES | inhibition |
| --- | --- |
| CCOc1ccc(NS(=O)(=O)c2cccc(C(=O)NCC3(N(C)C)CCCCC3)c2)cc1 | 0.36% (inactive) |
| Cc1cc2nc(-c3ccc[nH]c3=O)n(Cc3ccc(F)cc3)c2cc1C | 1.86% (inactive) |
| COc1cccc(CNC(=O)COC(=O)C23CC4CC(CC(Cl)(C4)C2)C3)c1 | -9.8% (inactive) |
| O=C(CN(Cc1ccccc1Cl)C(=O)c1ccc(CN2CCOCC2)o1)NCc1ccccc1 | 1.95% (inactive) |
| O=c1c2ccccc2nc(SCCN2CCCCC2)n1CCc1ccccc1 | 6.75% (inactive) |
| CC/C(C)=N/N1C(=O)c2ccccc2NC1(C)CC (stereo unspecified) | 5.09% (inactive) |
| O=C(CCc1c[nH]c2ccccc12)NCC1CCCO1 (stereo unspecified) | -2.9% (inactive) |
| O=C(Cn1c(-c2ccccc2)noc1=O)Nc1ccc(S(=O)(=O)N2CCOCC2)cc1 | 2.21% (inactive) |
| O=C(N/N=C/c1ccc(O)cc1)c1ccncc1 | -6.99% (inactive) |
| Cc1nonc1C(=O)N/N=C/c1cccc(O)c1 | -4.77% (inactive) |
| COc1cccc(/C=N/NC(=O)CNC(=O)c2ccncc2)c1O | 10.4% (inactive) |
| COc1ccccc1C=NNC(=O)c1ccncc1 | -14.4% (inactive) |
| Cc1nonc1C(=O)N/N=C/c1ccc(O)c(O)c1 | -5.97% (inactive) |
| O=C(CNC(=O)c1ccncc1)N/N=C/c1ccc(O)cc1O | 9.53% (inactive) |
| O=C(N/N=C/c1ccccc1C(=O)O)c1ccncc1 | -0.84% (inactive) |
| O=C(N/N=C/c1ccccc1Cl)c1ccncc1 | 2.1% (inactive) |
| CC(NC(=O)COC(=O)/C=C/c1ccco1)c1ccccc1 (stereo unspecified) | -3.74% (inactive) |
| CCOC(=O)c1ccccc1NC(=O)CSc1nc(N)cc(=O)[nH]1 | -7.55% (inactive) |
| CN(C)C(=O)c1ccc(NC(=O)COc2cccc(Oc3ccccc3)c2)cc1 | -4.79% (inactive) |
| CC(C)CCC(C(=O)O)C(C)CC(=O)NC1CCCCC1 (stereo unspecified) | 4.04% (inactive) |
| CCC(C)[C@H](NC(=O)N1CC(=O)Nc2ccccc21)C(=O)N1CCC(C(=O)O)CC1 (stereo partly specified) | 1.95% (inactive) |
| Cc1cccc(N(C(=O)CNC(=O)c2ccco2)C(C(=O)NC2CCCC2)c2ccncc2)c1C (stereo unspecified) | 6.68% (inactive) |
| CCCn1cc(CN2CCC(n3nccc3NC(=O)CCOc3ccccc3)CC2)c(C)n1 | 3.28% (inactive) |
| CN1CCN(c2ccc(S(=O)(=O)N3CCCCC3)cn2)CC1 | -0.41% (inactive) |
| O=C(COC(=O)c1cc([N+](=O)[O-])ccc1N1CCOCC1)Nc1ccc(Cl)cc1 | -5.7% (inactive) |
| Cc1cccc(C)c1C(=O)N[C@@H](Cc1ccccc1)C(=O)O | 2.25% (inactive) |

Source: PubChem BioAssay AID504329 (Southern Research Specialized Biocontainment Screening …, 2011)
